{"source": "PubChem BioAssay AID1850", "about": "(Southern Research Specialized Biocontainment Screening …, 2009)", "note": "Hit rate of the full screen: of about 310,000 compounds, about 1,000 (0.32%) were called active. No rule for the calls is given here. These entries were drawn from the full list. Potency and affinity values are given separately."}
{"experiment": "Inhibition of PhoP regulon, Salmonella typhi GFP reporter cells, confirmation, 4 h (AID 1850);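 also: 0% = induced wells with vehicle and 100% = uninduced wells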", "conditions": "Salmonella Typhi PhoP-promoter GFP reporter, fluorescence, at 50 µM, stronger effect = higher value"}
{"smiles": "COc1ccc(NC(=O)CSc2nc3c(c(-c4cccs4)c2C#N)CN(C)CC3)cc1OC", "inhibition": "0.71% (inactive)"}
{"smiles": "CN1CCc2nc(SCC(=O)Nc3ccc(OC(F)(F)F)cc3)c(C#N)c(-c3cccs3)c2C1", "inhibition": "-3.5% (inactive)"}
{"smiles": "COc1ccccc1Nc1ccc([N+](=O)[O-])cc1N", "inhibition": "2.25% (inactive)"}
{"smiles": "CC1CC(C)CN(S(=O)(=O)c2ccc3c(c2)CC(C)N3C(=O)C2CC2)C1", "note": "(configuration not stated)", "inhibition": "-20.4% (inactive)"}
{"smiles": "CCc1ccc(-c2cc(C)no2)cc1S(=O)(=O)N1CCN(c2ccc(OC)cc2)CC1", "inhibition": "-6.02% (inactive)"}
{"smiles": "O=[N+]([O-])c1ccc(N2CCCC2)c2ncccc12", "inhibition": "-3.29% (inactive)"}
{"smiles": "O=[N+]([O-])c1cccc2c(N3CCOCC3)ccnc12", "inhibition": "-0.36% (inactive)"}
{"smiles": "Cc1cc(C)cc(OCC(=O)Nc2cccc(-c3nnc(-c4ccco4)o3)c2)c1", "inhibition": "3.78% (inactive)"}
{"smiles": "CCCCNC(=O)O[C@@H]1C[C@H]2CCC(=O)N3CC[C@@H](C1)[C@@H]23", "inhibition": "4.97% (inactive)"}
{"smiles": "CCC(C)c1ccc(NC(=O)c2[nH]c(C)c(C(C)=O)c2C)cc1", "note": "(configuration not stated)", "inhibition": "-9.52% (inactive)"}
{"smiles": "Cc1ccc(O)c(C=Nc2ccc3[nH]ncc3c2)c1", "inhibition": "-7.82% (inactive)"}
{"smiles": "COc1ccc(C=Nc2ccc3[nH]ncc3c2)c(O)c1", "inhibition": "0.93% (inactive)"}
{"smiles": "CC1=C(C#N)C(c2cccnc2)C2=C(N1)c1ccccc1C2=O", "note": "(configuration not stated)", "inhibition": "1.42% (inactive)"}
{"smiles": "Cc1ccc(Nc2ccc(NCc3ccccc3)nn2)cc1C", "inhibition": "-4.54% (inactive)"}
{"smiles": "Cc1cccc(Nc2ccc(NCc3ccccc3)nn2)c1", "inhibition": "5.48% (inactive)"}
{"smiles": "O=C(O)/C=C/C(=O)N1CCN(c2ccc(F)cc2)CC1", "inhibition": "2.57% (inactive)"}
{"smiles": "Cc1c(Cc2ccccc2)c(=O)oc2cc(OCC(=O)N[C@@H](Cc3ccccc3)C(=O)O)ccc12", "inhibition": "1.41% (inactive)"}
{"smiles": "C#CCOCCOCCOCCNc1nc(N2CCOCC2)nc(N2CCN(C(=O)[C@H](Cc3cc4ccccc4[nH]3)n3cc([C@@H](N)CC(C)C)nn3)CC2)n1", "inhibition": "7.58% (inactive)"}
{"smiles": "C#CCOCCOCCOCCNc1nc(N2CCN(C(=O)[C@H](Cc3cc4ccccc4[nH]3)n3cc(C(N)CC(C)C)nn3)CC2)nc(N2CCN(C(=O)[C@H](CCC(=O)O)n3cc(C(N)[C@H](C)CC)nn3)CC2)n1", "note": "(some centres not stated)", "inhibition": "-6.17% (inactive)"}
{"smiles": "C#CCOCCOCCOCCNc1nc(N2CCN(C(=O)[C@H](CCC(=O)O)n3cc(C(N)CC(C)C)nn3)CC2)nc(N2CCN(C(=O)[C@H](Cc3cc4ccccc4[nH]3)n3cc(C(N)CC(C)C)nn3)CC2)n1", "note": "(some centres not stated)", "inhibition": "-7.76% (inactive)"}
{"smiles": "C#CCOCCOCCOCCNc1nc(N2CCN(C(=O)C(Cc3cc4ccccc4[nH]3)n3cc(C(N)C(C)CC)nn3)CC2)nc(N2CCN(C(=O)C(Cc3cc4ccccc4[nH]3)n3cc(C(N)C(C)CC)nn3)CC2)n1", "note": "(configuration not stated)", "inhibition": "37.5% (inactive)"}
{"smiles": "CN(C)C(=S)Nc1ccc(Cc2ccncc2)cc1", "inhibition": "-0.62% (inactive)"}
{"smiles": "CCN(Cc1ccccc1)C(=O)c1cccc(S(=O)(=O)N2CCN(c3ccccc3)CC2)c1", "inhibition": "1.18% (inactive)"}
{"smiles": "COCCCN1CN(S(=O)(=O)c2ccc(C)cc2C)c2nc3ccccc3nc21", "inhibition": "6.06% (inactive)"}
{"smiles": "COCCCNC(=O)c1ccccc1N(Cc1ccccc1)S(=O)(=O)c1ccccc1", "inhibition": "-7.24% (inactive)"}
{"smiles": "N=c1c2c(n(Cc3ccccc3)c3c1CCC3)CCC2", "inhibition": "-2.77% (inactive)"}
{"smiles": "Clc1cccc(CN2CCCCCC2)c1", "inhibition": "-6.25% (inactive)"}
{"smiles": "N=c1c2c(n(Cc3ccc(F)cc3)c3c1CCC3)CCC2", "inhibition": "-1.84% (inactive)"}
{"smiles": "N=c1c2c(n(Cc3ccc(F)cc3)c3c1CCC3)CCCC2", "inhibition": "5.47% (inactive)"}
{"smiles": "N=c1c2c(n(Cc3ccc(Br)cc3)c3c1CCC3)CCCC2", "inhibition": "-4.26% (inactive)"}
{"smiles": "N=c1c2c(n(Cc3ccc([N+](=O)[O-])cc3)c3c1CCC3)CCCC2", "inhibition": "-1.87% (inactive)"}
{"smiles": "CCn1c2c(c(=N)c3c1CCC3)CCCC2", "inhibition": "8.7% (inactive)"}
{"smiles": "N=c1ccn(Cc2ccc(Cl)cc2Cl)cc1", "inhibition": "22.8% (inactive)"}
{"smiles": "COc1ccc(N2CCN(S(=O)(=O)CCNC(=O)/C=C/c3ccc4c(c3)OCO4)CC2)cc1", "inhibition": "-1.81% (inactive)"}
{"smiles": "CC(C)NC(=O)C(=O)NCc1ccccn1", "inhibition": "15.4% (inactive)"}
{"smiles": "CN(CCn1ccnc1)Cc1cn(Cc2ccccc2)nc1-c1ccc2c(c1)OCO2", "inhibition": "8.95% (inactive)"}
{"smiles": "CCCn1c(=O)c(C(=O)NCCc2ccc(OC)c(OC)c2)c(O)c2ccccc21", "inhibition": "3.2% (inactive)"}
{"smiles": "CCn1c(/N=C/c2ccccc2O)nc2ccccc21", "inhibition": "-0.93% (inactive)"}
{"smiles": "CCN1CCSc2ccc(C(=O)NCc3ccc(OC(C)C)cc3)cc21", "inhibition": "-2.46% (inactive)"}
{"smiles": "O=C(CNCCC1=CCCCC1)Nc1ccccc1N1CCCCCC1", "inhibition": "5.47% (inactive)"}
{"smiles": "COc1ccc(NC(=O)CNCCC2=CCCCC2)cc1", "inhibition": "-8.03% (inactive)"}
{"smiles": "O=S1(=O)NC(=NCCc2ccccn2)c2ccccc21", "inhibition": "-5.57% (inactive)"}
{"smiles": "Cc1ccc2ccc3cccnc3c2n1", "inhibition": "2.32% (inactive)"}
{"smiles": "Cc1ccc2c(c1)-c1ccccc1S(=O)(=O)N2", "inhibition": "-6.75% (inactive)"}
{"smiles": "Clc1ccc2ccc3cccnc3c2n1", "inhibition": "2.67% (inactive)"}
{"smiles": "CCC(C)c1ccccc1N1CC(C(=O)Nc2cc(S(=O)(=O)N3CCOCC3)ccc2OC)CC1=O", "note": "(configuration not stated)", "inhibition": "1.56% (inactive)"}
{"smiles": "CSc1ccc(C2NC(=O)CCC2[N+](=O)[O-])cc1", "note": "(configuration not stated)", "inhibition": "9.78% (inactive)"}
{"smiles": "Cc1c(C(=O)N2CCN(C(=O)c3ccco3)CC2)oc2c(Cl)cccc12", "inhibition": "5.99% (inactive)"}
{"smiles": "O=C(O/N=C/C1=C(Cl)c2ccccc2CC1)c1ccc(F)cc1", "inhibition": "-1% (inactive)"}
{"smiles": "Cc1ccc(C(=O)O/N=C/C2=C(Cl)c3ccccc3CC2)cc1", "inhibition": "3.65% (inactive)"}
{"smiles": "CCC(C)NCCOc1cc(C)cc(C)c1C", "note": "(configuration not stated)", "inhibition": "10.5% (inactive)"}
{"smiles": "CCOC(=O)c1c(C)[nH]c(C)c1S(=O)(=O)N1c2ccccc2CC1C", "note": "(configuration not stated)", "inhibition": "-32.7% (inactive)"}
{"smiles": "CCOc1ccccc1N1C(=O)NC(=O)C(CCc2ccncc2)(CCc2ccncc2)C1=O", "inhibition": "-6.46% (inactive)"}
{"smiles": "CCc1cccc(NC(=O)CSc2nc3c(c(=O)[nH]2)CCCC3)c1", "inhibition": "8.6% (inactive)"}
{"smiles": "COC(=O)CSC1=NS(=O)(=O)c2ccccc21", "inhibition": "-2.6% (inactive)"}
{"smiles": "CN1CCN(/N=C/c2ccc(-c3ccccc3)cc2)CC1", "inhibition": "1.69% (inactive)"}
{"smiles": "CN1CCN(/N=C/c2cccc(Cl)c2Cl)CC1", "inhibition": "0.18% (inactive)"}
{"smiles": "CCC(C)(C)NC(=O)C(c1ccc(OC)cc1)N(C(=O)CCC(=O)Nc1cc(C)on1)c1cccc(OC)c1", "note": "(configuration not stated)", "inhibition": "1.27% (inactive)"}
{"smiles": "O=C(NNC(=O)c1nn(-c2ccc(F)cc2)ccc1=O)c1ccc(Cl)cc1", "inhibition": "1.15% (inactive)"}
{"smiles": "CC1(CC(=O)N/N=C/c2cc(Br)c(O)cc2O)OCCO1", "inhibition": "-8.89% (inactive)"}
{"smiles": "CC1(CC(=O)N/N=C/c2cc3c(cc2Br)OCO3)OCCO1", "inhibition": "5.58% (inactive)"}
{"smiles": "CCN(C1CCCCC1)S(=O)(=O)c1c(C)n(C)c(=O)n(C)c1=O", "inhibition": "-2.91% (inactive)"}
{"smiles": "Cc1c(-n2cc(C(=O)O)c(=O)c3cc(F)c(N4CCCC4)c(F)c32)c(=O)n(-c2ccccc2)n1C", "inhibition": "-2.73% (inactive)"}
{"smiles": "CCOC(=O)C1CN(c2cc3c(cc2F)c(=O)c(C(=O)O)cn3CC)OC1C(=O)OCC", "note": "(configuration not stated)", "inhibition": "-4.02% (inactive)"}
{"smiles": "CCOc1ccc(NC(=O)c2ccc(NC(=O)c3cn4c5c(c(N6CCN(C)CC6)c(F)cc5c3=O)OCC4C)cc2)cc1", "note": "(configuration not stated)", "inhibition": "-0.94% (inactive)"}
{"smiles": "Cc1cc(C)c(NC(=O)c2cn3c4c(c(N5CCN(C)CC5)c(F)cc4c2=O)OCC3C)c(C)c1", "note": "(configuration not stated)", "inhibition": "1.68% (inactive)"}
{"smiles": "CCOC(=O)c1cnc2cc(F)c(F)cc2c1N1CCN(C)CC1", "inhibition": "-5.38% (inactive)"}
{"smiles": "CCn1cc(C(=O)O)c(=O)c2cc(F)c(N/N=C/c3ccccc3)cc21", "inhibition": "-3.82% (inactive)"}
{"smiles": "O=C(Nc1cccc(F)c1)OC(CN1CCCCC1)C(F)(F)F", "note": "(configuration not stated)", "inhibition": "6.26% (inactive)"}
{"smiles": "CC1(C)Cc2c(cnn2-c2ccc(F)cc2)C(NC(=O)CN2CCCCC2=O)C1", "note": "(configuration not stated)", "inhibition": "-4.07% (inactive)"}
{"smiles": "CCCNC(=S)N1CCN(C)CC1", "inhibition": "-12.9% (inactive)"}
{"smiles": "CCOC(=O)c1ccc(Nc2nnc(C(C)(C)C)c(=O)[nH]2)cc1", "inhibition": "-2.27% (inactive)"}
{"smiles": "Cc1ccc(C(=O)CSc2nnc(C(C)C)n2C)cc1C", "inhibition": "-9.07% (inactive)"}
{"smiles": "O=C(c1ccc2nc(Cc3ccccc3F)oc2c1)N1CCCC1", "inhibition": "-15.9% (inactive)"}
{"smiles": "C/C(=N\\OC(=O)c1c(-c2ccccc2Cl)noc1C)c1nccs1", "inhibition": "-7.14% (inactive)"}
{"smiles": "COCCn1c(N)c(N(Cc2ccccc2)C(=O)c2oc3ccccc3c2C)c(=O)[nH]c1=O", "inhibition": "-2.04% (inactive)"}
{"smiles": "CCOc1ccccc1N1CCN(C(=S)NCc2ccco2)CC1", "inhibition": "-6.16% (inactive)"}
{"smiles": "CC(=O)c1cnc2nc(C(F)(F)F)nn2c1C", "inhibition": "-10.3% (inactive)"}
{"smiles": "CCCCCCn1c2c(c(=N)c3c1CCC3)CCC2", "inhibition": "12% (inactive)"}
{"smiles": "CCCn1c2c(c(=N)c3c1CCC3)CCC2", "inhibition": "-2.65% (inactive)"}
{"smiles": "CCCCn1c2c(c(=N)c3c1CCC3)CCC2", "inhibition": "-3.76% (inactive)"}
{"smiles": "CCCCCCCCn1c2c(c(=N)c3c1CCC3)CCCC2", "inhibition": "-5.2% (inactive)"}
{"smiles": "CC(NC(=O)CNC(=O)c1sc2ccccc2c1Cl)c1ccc(S(N)(=O)=O)cc1", "note": "(configuration not stated)", "inhibition": "3.29% (inactive)"}
{"smiles": "CC1=CC(C)(C(Cl)Cl)C(C)=CC1=O", "note": "(configuration not stated)", "inhibition": "-0.04% (inactive)"}
{"smiles": "Cc1cc(C)c(NC(=O)CSc2nnc(CNC(=O)c3c(F)cccc3Cl)o2)c(C)c1", "inhibition": "1.72% (inactive)"}
{"smiles": "CC(=O)N(C)C1=C(O)c2ccccc2C(=O)C1=O", "inhibition": "-5.54% (inactive)"}
{"smiles": "CC(=O)C(C(C)=O)C1(O)C(=O)c2ccccc2C1=O", "inhibition": "-7.03% (inactive)"}
{"smiles": "COc1ccc(CC(=O)Nc2ccc(S(=O)(=O)Nc3ncccn3)cc2)cc1", "inhibition": "-0.86% (inactive)"}
{"smiles": "S=C(Nc1ccccc1)NC1CCN(Cc2ccccc2)CC1", "inhibition": "2.12% (inactive)"}
{"smiles": "S=C(Nc1ccc(Cl)cc1)NC1CCN(Cc2ccccc2)CC1", "inhibition": "1.82% (inactive)"}
{"smiles": "Fc1ccc(NC(=S)NC2CCN(Cc3ccccc3)CC2)cc1", "inhibition": "17.7% (inactive)"}
{"smiles": "Cc1ccc(NC(=S)NC2CCN(Cc3ccccc3)CC2)cc1C", "inhibition": "7.22% (inactive)"}
